# How the values were obtained:
# Experiment in all cases: thermal shift delta Tm vs DMSO control; higher = stronger stabilization (binding)
# Details in all cases: 12.5 µM; protein concentration 2 µM
# [1] = test system: LOC_OS01G57100-cb003
# Procedure, shortened: (§1)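 The melting temperature shift given here is a triplicate mean, measured against protein that received only DMSO. Melting temperatures came from Boltzmann fits of differential scanning fluorimetry data on E. coli-expressed, purified rice kinase domain constructs. Each 19.5 μl well contained 2 μM kinase, 100 mM potassium phosphate pH 7.5, 150 mM NaCl, 10% glycerol, 5 × SYPRO Orange and compound in DMSO. Plates were scanned from 25°C to 95°C at 0.05°C/s.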
# [2] = test system: LOC_OS01G60330-cb001
# Procedure, shortened: as §1
# [3] = test system: LOC_OS01G60700-cb002
# Procedure, shortened: as §1
# [4] = test system: LOC_OS01G63280-cb003
# Procedure, shortened: as §1
# [5] = test system: LOC_OS01G67340-cb003
# Procedure, shortened: as §1
# [6] = test system: LOC_OS01G70970-cb002
# Procedure, shortened: as §1
# [7] = test system: LOC_OS02G07810-cb001
# Procedure, shortened: as §1
# [8] = test system: LOC_OS02G08530-cb003
# Procedure, shortened: as §1
# [9] = test system: LOC_OS02G14120-cb001
# Procedure, shortened: as §1
# [10] = test system: LOC_OS02G17970-cb001
# Procedure, shortened: as §1
# [11] = test system: LOC_OS02G45750-cb003
# Procedure, shortened: as §1
# [12] = test system: LOC_OS02G54510-cb004
# Procedure, shortened: as §1
# [13] = test system: LOC_OS03G04050-cb001
# Procedure, shortened: as §1
# [14] = test system: LOC_OS03G12390-cb001
# Procedure, shortened: as §1
# [15] = test system: LOC_OS03G27990-cb004
# Procedure, shortened: as §1
# [16] = test system: LOC_OS03G50450-cb001
# Procedure, shortened: as §1
# [17] = test system: LOC_OS03G50810-cb003
# Procedure, shortened: as §1
# [18] = test system: LOC_OS04G35114-cb001
# Procedure, shortened: as §1
# [19] = test system: T1, LOC_OS04G38480-cb003
# T1 sequence (whole entry): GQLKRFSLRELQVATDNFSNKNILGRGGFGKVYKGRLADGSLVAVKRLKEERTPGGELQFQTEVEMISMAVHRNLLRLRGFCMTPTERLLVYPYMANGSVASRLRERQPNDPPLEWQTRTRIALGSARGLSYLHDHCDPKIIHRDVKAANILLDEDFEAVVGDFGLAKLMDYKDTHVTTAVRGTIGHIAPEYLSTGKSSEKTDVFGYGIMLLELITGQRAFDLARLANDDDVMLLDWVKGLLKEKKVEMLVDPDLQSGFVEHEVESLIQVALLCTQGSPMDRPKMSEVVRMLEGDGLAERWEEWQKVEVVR
# Procedure, shortened: as §1
# [20] = test system: T2, LOC_OS04G41100-cb001
# T2 sequence (whole entry): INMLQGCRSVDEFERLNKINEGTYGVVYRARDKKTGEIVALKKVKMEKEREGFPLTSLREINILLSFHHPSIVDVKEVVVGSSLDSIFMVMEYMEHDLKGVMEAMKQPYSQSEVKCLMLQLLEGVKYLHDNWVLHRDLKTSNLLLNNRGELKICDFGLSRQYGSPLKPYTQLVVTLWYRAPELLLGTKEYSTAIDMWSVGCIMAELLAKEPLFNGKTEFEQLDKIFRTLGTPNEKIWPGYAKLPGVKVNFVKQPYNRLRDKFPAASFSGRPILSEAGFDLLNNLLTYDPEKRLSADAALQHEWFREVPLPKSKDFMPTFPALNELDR
# Procedure, shortened: as §1
SMILES,thermal shift delta Tm [1] [°C],thermal shift delta Tm [2] [°C],thermal shift delta Tm [3] [°C],thermal shift delta Tm [4] [°C],thermal shift delta Tm [5] [°C],thermal shift delta Tm [6] [°C],thermal shift delta Tm [7] [°C],thermal shift delta Tm [8] [°C],thermal shift delta Tm [9] [°C],thermal shift delta Tm [10] [°C],thermal shift delta Tm [11] [°C],thermal shift delta Tm [12] [°C],thermal shift delta Tm [13] [°C],thermal shift delta Tm [14] [°C],thermal shift delta Tm [15] [°C],thermal shift delta Tm [16] [°C],thermal shift delta Tm [17] [°C],thermal shift delta Tm [18] [°C],thermal shift delta Tm [19] [°C],thermal shift delta Tm [20] [°C]
CNS(=O)(=O)C[C@H]1CC[C@H](N(C)c2[nH]cnc3nccc2-3)CC1 [Oclacitinib],1.69,4.38,1.12,2.6,2.18,1.16,0.11,2.49,4.19,1.21,3.43,0.36,0.63,1.78,1.09,1.35,1.01,1.87,0.99,0.23
O=C(NCc1cccc(O)c1)Nc1nc(-c2ccncc2)cs1,0.7,0.56,1.38,-0.09,0.16,0.57,1.03,1.04,0.87,0.34,-1.72,0.56,1.15,0.54,1.06,0.51,0.05,1.65,0.86,0.95
Cc1ccc(Nc2nccc(N(C)c3ccc4c(C)n(C)nc4c3)n2)cc1S(N)(=O)=O,0.87,4.66,1.25,0.81,0.74,0.44,1.5,1.68,3.21,0.47,3.91,1.36,0.35,1.04,0.21,0.3,1.55,4.77,1.08,3.24
C[C@H]1CNC(=O)c2cnn3ccc(nc23)N[C@H](C)c2cc(F)ccc2O1,0.38,-0.02,-0.09,2,1.17,0.74,-0.67,2.82,10.7,-0.27,3.54,6.11,0.53,0.55,0.55,0.87,2.52,2.45,3.37,0.09
O=C1Nc2ccc(CN3C(=O)CSC3=O)cc2/C1=C/c1cc(CN2CCOCC2)c[nH]1,0.8,0.38,0.05,0.05,0.83,0.36,-0.68,2.55,9.24,-0.08,2.91,0.28,0.58,4.37,0.63,0.68,2,3.48,3.05,0.46
OCCn1cc(-c2cnc3nnn(Cc4ccc5ncccc5c4)c3n2)cn1,0.41,0.74,0.46,0.3,-0.64,0.28,0.2,0.45,-0.27,0.49,0.63,0.54,0.84,-0.07,0.33,0.8,0.22,0.87,-0.51,0.57
O=C(Nc1ccc(OC(F)(F)F)cc1)c1sccc1NCc1ccnc2ccccc12,0.93,2.48,0.05,6.18,0.22,1.27,1.03,0.68,0.49,0.48,0.52,4.36,0.44,0.88,0.45,0.51,0.48,0.29,0.95,0.59
"Cc1cc(Nc2ncnc3ccc(NC4=NC(C)(C)CO4)cc23)ccc1Oc1ccn2ncnc2c1 [Irbinitinib (ARRY-380, ONT-380)]",1.92,0.15,-0.86,-1.49,-1.04,-0.85,-0.86,0.22,0.7,0.09,0,0.14,0.65,-3.39,-0.73,-0.45,-0.83,-1.83,0.82,0.49
COc1nccc(-c2c(-c3ccc(F)cc3)ncn2C2CCC(O)CC2)n1 (stereo not given),1.45,1.05,0.84,0.44,0.6,0.09,0.67,0.39,-0.37,0.65,0.57,-0.06,0.08,0.08,0.19,0.52,0.48,0.56,1.13,0.51
CNC(=O)c1ccccc1Nc1nc(Nc2ccc(N3CCOCC3)cc2OC)ncc1Cl,2.81,0.04,1.25,0.09,0.32,2.69,0.19,4.3,5.33,1.35,1.17,-0.15,0.35,4.35,0.45,0.26,2.21,2.54,1.62,0.51
C=CC(=O)Nc1cccc(Oc2nc(Nc3ccc(N4CCN(C)CC4)cc3OC)ncc2Cl)c1,-0.16,0.75,0.6,0.05,-0.81,0.44,0.62,1.23,0.27,0.24,0.22,0.42,0.85,5.06,1.09,0.52,2.04,0.9,-0.58,0.39
CC(C)(O)CC(=O)NCCn1ccc2ncnc(Nc3ccc(Oc4cccc(C(F)(F)F)c4)c(Cl)c3)c21,2.91,5.27,0.11,1.26,1.33,1.03,1.53,0.93,1.51,0.83,0.62,-0.25,0.51,1.74,0.47,0.94,1.03,0.12,1.78,0.52

# Reference: the supplement of paper PMC9694430
